The results in this text go back to PubChem BioAssay (NCATS).

In assay [1] the target is Calcium and integrin-binding protein 1 (Homo sapiens) (UniProt Q99828). Kind of assay: Primary qHTS for Identification of Calcium Integrin Binding Protein 1 (CIB1) Competitor (AID 1508620).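 Note: GST tagged CIB1 binding a fluorescein labelled alphaIIb integrin peptide tracer; top concentration of the series differs between compounds.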 In short, it runs like this:
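Fluorescence polarization competition: GST-tagged CIB1 (1 uM final) preincubated with compound 15 min at room temperature, then FITC-labelled alphaIIb peptide (100 nM final) added. After 15 min at room temperature, polarization read at Ex 480/Em 540.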

Assay [2] can be described thus: Primary qHTS for small molecule stabilizers of the endoplasmic reticulum resident proteome: Secreted ER Calcium Modulated Protein (SERCaMP) assay (AID 1508630). In short, it runs like this: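 The SH-SY5Y reporter protocol was run at 3 concentrations up to 38.3 uM (primary) or 11 concentrations (follow-up): 16 h compound, 100 nM thapsigargin for 4 h, then extracellular luciferase luminescence.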

Assay [3] has as its target Cytochrome P450 2D6 (Homo sapiens) (UniProt P10635). Kind of assay: Cytochrome P450 family 2 subfamily D member 6 (CYP2D6) small molecule antagonists: luciferase biochemical (cell-free) qHTS assay (AID 1645840; active = well fitted curve in the direction sought with a large enough effect in the repeat runs; an effect the other way counts as inactive or inconclusive; note: nearly all actives have a fitted effect of over 55% in size; note: potency is the fitted concentration of half-maximal effect). In short, it runs like this: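 P450-Glo CYP2D6 system: proluciferin substrate converted by enzyme to luciferin, read by luminescence proportional to activity. Enzyme-substrate mix with compound 10 min at room temperature, then NADPH regeneration 1 h before detection reagent.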

Assay [4] concerns the target Cytochrome P450 2C9 (Homo sapiens) (UniProt P11712). The assay can be described thus: Cytochrome P450 family 2 subfamily C member 9 (CYP2C9) small molecule antagonists: luciferase biochemical (cell-free) qHTS assay (AID 1645842; active = well fitted curve in the direction sought with a large enough effect in the repeat runs; an effect the other way counts as inactive or inconclusive; note: nearly all actives have a fitted effect of over 55% in size; note: potency is the fitted concentration of half-maximal effect). In short, it runs like this: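 P450-Glo CYP2C9 system: proluciferin substrate with enzyme in mix containing 0.4% BSA, 10 min at room temperature, then NADPH regeneration solution added and incubated 1 h at 37C. Detection reagent stopped reaction; luminescence read after 20 min as RLU.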

The nature of assay [5]: Primary qHTS for inhibitors of nuclear receptor binding SET domain protein 2 (NSD2) in an isogenic RCH-ACV NSD2 p.E1099K mutant (9B) (AID 1645876). Note: potency is the fitted concentration of half-maximal effect; nearly all actives have a fitted effect of over 70% in size.
The nature of assay [6]: Primary qHTS for inhibitors of nuclear receptor binding SET domain protein 2 (NSD2) in an RCH-ACV wild type WT cells (2C) (AID 1645877). Note: potency is the fitted concentration of half-maximal effect; nearly all actives have a fitted effect of over 70% in size.
Assay [7] has as its target Catechol O-methyltransferase (Homo sapiens) (UniProt P21964). The assay can be described thus: Confirmatory Screen for Target Class Profiling of Small Molecule Inhibitors of Methyltransferases (AID 1745852). As to conditions: MTase-Glo luminescence, SAH detection, recombinant enzyme; measured here: COMT max response; stronger effect = lower value.
Assay [8] addresses Guanidinoacetate N-methyltransferase (Homo sapiens) (UniProt Q14353). The assay is described as above. The conditions noted are these: activity change, negative = inhibition: at 57.3 µM (top of the series).
In assay [9] the target is Nicotinamide N-methyltransferase (Homo sapiens) (UniProt P40261). The description is as above. The conditions noted are these: MTase-Glo luminescence, SAH detection, recombinant enzyme; measured here: NNMT max response; stronger effect = lower value.

Several values for one entry are separate records, joined by “and”; a condition that tells them apart may be missing. Equal entries are not always repeated. Results filed as inconclusive are left out. Where a call stands in place of a potency, no number is given. Activity calls are given as the source filed them. Unless noted, calls come from the whole dose curve; as a rule, active = well fitted curve in the direction sought with a large enough effect; inconclusive = small, poorly fitted or top-dose-only effect, or another doubt; inactive = no such curve, though single readings can be large; an effect the other way counts as inactive or inconclusive.

Sequence of Calcium and integrin-binding protein 1 (Homo sapiens) (Q99828 whole entry, looked up): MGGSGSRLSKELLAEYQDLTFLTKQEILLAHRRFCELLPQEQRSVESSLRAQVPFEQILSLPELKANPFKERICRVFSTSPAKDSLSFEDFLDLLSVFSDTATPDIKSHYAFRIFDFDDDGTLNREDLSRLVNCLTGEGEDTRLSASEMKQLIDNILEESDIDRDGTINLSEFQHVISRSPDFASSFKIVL
Sequence of Cytochrome P450 2D6 (Homo sapiens) (P10635 whole entry, looked up): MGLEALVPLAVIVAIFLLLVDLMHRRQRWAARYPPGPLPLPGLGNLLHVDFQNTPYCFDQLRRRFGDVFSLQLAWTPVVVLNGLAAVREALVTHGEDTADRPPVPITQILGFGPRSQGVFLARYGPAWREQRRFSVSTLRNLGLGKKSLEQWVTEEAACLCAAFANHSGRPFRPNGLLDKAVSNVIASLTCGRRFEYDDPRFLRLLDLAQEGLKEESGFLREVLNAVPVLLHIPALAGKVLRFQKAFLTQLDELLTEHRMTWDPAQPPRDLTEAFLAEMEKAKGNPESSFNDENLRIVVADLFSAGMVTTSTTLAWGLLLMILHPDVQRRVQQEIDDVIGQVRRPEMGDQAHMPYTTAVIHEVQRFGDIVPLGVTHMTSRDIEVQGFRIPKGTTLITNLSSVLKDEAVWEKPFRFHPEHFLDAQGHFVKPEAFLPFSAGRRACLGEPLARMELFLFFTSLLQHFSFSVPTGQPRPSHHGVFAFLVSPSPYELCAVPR
Sequence of Cytochrome P450 2C9 (Homo sapiens) (P11712 whole entry, looked up): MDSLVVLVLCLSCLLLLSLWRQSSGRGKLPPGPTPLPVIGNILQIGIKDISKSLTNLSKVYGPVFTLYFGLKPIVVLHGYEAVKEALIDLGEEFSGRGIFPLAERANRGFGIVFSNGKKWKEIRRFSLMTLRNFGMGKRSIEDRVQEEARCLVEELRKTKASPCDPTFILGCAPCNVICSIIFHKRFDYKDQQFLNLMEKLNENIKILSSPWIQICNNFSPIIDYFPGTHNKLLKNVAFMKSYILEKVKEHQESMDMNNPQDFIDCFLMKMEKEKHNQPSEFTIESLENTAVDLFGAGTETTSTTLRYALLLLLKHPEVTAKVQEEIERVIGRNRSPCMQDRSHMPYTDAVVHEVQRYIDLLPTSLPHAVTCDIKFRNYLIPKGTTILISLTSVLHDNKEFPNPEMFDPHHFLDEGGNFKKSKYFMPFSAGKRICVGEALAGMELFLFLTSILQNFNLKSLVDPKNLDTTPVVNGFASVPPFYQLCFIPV
Sequence of Nicotinamide N-methyltransferase (Homo sapiens) (P40261 whole entry, looked up): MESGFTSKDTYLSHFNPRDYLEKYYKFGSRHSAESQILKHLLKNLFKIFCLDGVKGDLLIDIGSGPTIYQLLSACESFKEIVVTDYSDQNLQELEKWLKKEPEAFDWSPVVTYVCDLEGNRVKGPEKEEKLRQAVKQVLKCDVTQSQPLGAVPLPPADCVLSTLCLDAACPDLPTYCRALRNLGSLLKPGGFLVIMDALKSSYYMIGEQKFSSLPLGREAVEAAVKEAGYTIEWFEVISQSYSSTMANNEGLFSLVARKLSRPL
Sequence of Catechol O-methyltransferase (Homo sapiens) (P21964 whole entry, looked up): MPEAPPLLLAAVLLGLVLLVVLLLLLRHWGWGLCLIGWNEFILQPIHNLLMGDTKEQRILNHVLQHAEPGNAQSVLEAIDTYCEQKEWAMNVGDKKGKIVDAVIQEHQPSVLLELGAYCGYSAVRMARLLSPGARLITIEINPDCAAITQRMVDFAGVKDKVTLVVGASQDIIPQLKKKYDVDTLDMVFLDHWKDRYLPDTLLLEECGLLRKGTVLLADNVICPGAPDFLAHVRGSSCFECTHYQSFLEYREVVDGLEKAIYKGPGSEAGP

In the case of `OCc1ccccc1O[C@@H]1O[C@H](CO)[C@H](O)[C@H](O)[C@H]1O`, in assay [1], the Potency entry is “inactive”. Moreover, in assay [2], the outcome was “inactive”.

Consider `C#C[C@]1(O)CC[C@@H]2[C@@H]3CCC4=CC(=O)CC[C@@H]4[C@H]3CC[C@@]21CC`, for which the Potency result in assay [1] was “inactive”. In addition, the outcome in assay [2] was “inactive”.

`CCCCCN=C(N)NN=Cc1c[nH]c2ccc(OC)cc12`: the Potency entry in assay [1] was “inactive”. Also, the outcome in [2] is “inactive”.

For the compound `C[C@@]12C[C@@]3(O)O[C@@H](O1)[C@]1(COC(=O)c4ccccc4)[C@@H]3C[C@@]12O[C@@H]1O[C@H](CO)[C@@H](O)[C@H](O)[C@@H]1O`, the Potency result in assay [1] is “inactive”. Also, in assay [2], the outcome is “inactive”.

Consider `C=CCNC1=C2C[C@@H](C)C[C@H](OC)[C@@H](O)[C@@H](C)C=C(C)[C@H](OC(N)=O)[C@@H](OC)C=CC=C(C)C(=O)NC(=CC1=O)C2=O`, for which, in assay [1], the Potency result was “inactive”. The outcome in [2] is “inactive”.

As for `CC(C)(C)[C@H](NC(=O)c1ccc(N)c(Cl)c1)C(=O)N1CCC[C@@H]1C(=O)N[C@H](C#N)CC(=O)O`, the results for the activity change, negative = inhibition in assay [1] and in assay [2] were -8.66% [at 6.45 µM] (inactive) and 176% [at 3.88 µM] (inactive), respectively.

In the case of `C[C@H](CCC(=O)O)[C@H]1CC[C@H]2[C@@H]3[C@H](O)C[C@@H]4C[C@H](O)CC[C@]4(C)[C@@H]3CC[C@]12C`, in assay [1], the Potency result was “inactive”. Moreover, in [2], the outcome is “inactive”.

For `CC(=O)N[C@@H]1[C@H](O[C@@H]2c3ccc(c(Cl)c3)Oc3cc4cc(c3O[C@H]3O[C@H](CO)[C@@H](O)[C@H](O)[C@H]3NC(=O)CCCCCCCC(C)C)Oc3ccc(cc3Cl)C[C@H]3NC(=O)[C@H](N)c5ccc(O)c(c5)Oc5cc(O)cc(c5)[C@H](NC3=O)C(=O)N[C@H]4C(=O)N[C@H]3C(=O)N[C@@H]2C(=O)N[C@@H](C(=O)O)c2cc(O)cc(O[C@H]4O[C@H](CO)[C@@H](O)[C@H](O)[C@H]4O)c2-c2cc3ccc2O)O[C@H](CO)[C@@H](O)[C@@H]1O`, in [1], the Potency result was “inactive”. The outcome in assay [2] is “inactive”.

On to `CCN(CC)CCNC(=O)c1c(C)[nH]c(C=C2C(=O)Nc3ccc(F)cc32)c1C`, for which the Potency result in [1] was “inactive”. Moreover, the outcome in [2] was “inactive”.

For `Cc1[nH]c(C=C2C(=O)Nc3ccccc32)c(C)c1CCC(=O)O`, the Potency entry in assay [1] was “inactive”. Further, the outcome in assay [2] was “inactive”.

Regarding `O=C1NC(=O)C(=Cc2ccc3nccc(-c4ccncc4)c3c2)S1`, the Potency result in assay [1] was “inactive”. Also, in [2], the outcome was “inactive”.

Turning to `O=c1c(O)c(-c2ccc(O)c(O)c2)oc2cc(O)ccc12`, in assay [1], the Potency result was “inactive”. The outcome in assay [2] is “inactive”.

On to `CN[C@@H]1C[C@H]2O[C@@](C)([C@H]1OC)n1c3ccccc3c3c4c(c5c6ccccc6n2c5c31)C(=O)N[C@H]4O`, for which the Potency entry in [1] was “inactive”. Also, in assay [2], the outcome is “inactive”.

Turning to `NC[C@H]1O[C@H](O[C@H]2[C@@H](O)[C@@H](O[C@H]3O[C@H](CO)[C@@H](O)[C@H](N)[C@@H]3O)[C@H](N)C[C@@H]2N)[C@H](N)C[C@H]1O`, the Potency entry in assay [1] was “inactive”. Moreover, in assay [2], the outcome was “inactive”.

As for `O=C(NNC(=O)c1ccc(CNS(=O)(=O)c2ccc(F)c(Cl)c2)cc1)c1ccccc1`, the Potency result in assay [1] is “inactive”. Also, in [2], the outcome was “inactive”.

Regarding `C[C@@]12C(=O)OC(=O)[C@@]1(C)C1CCC2O1`, the Potency entry in assay [1] was “inactive”. For the same compound, the outcome in assay [2] was “inactive”.

For the compound `CC(C)c1cc(C(C)C)c(CC(=O)NS(=O)(=O)Oc2c(C(C)C)cccc2C(C)C)c(C(C)C)c1`, in assay [1], the Potency entry was “inactive”. Moreover, the outcome in assay [2] was “inactive”.

For the compound `CCOC(=O)N1CCN([N+]([O-])=NOc2ccc([N+](=O)[O-])cc2[N+](=O)[O-])CC1`, in assay [1], the Potency result was “inactive”. Further, the outcome in [2] was “inactive”.

With `CC(=O)O[C@@]12CO[C@H]1C[C@H](O)[C@@]1(C)C(=O)[C@H](O)C3=C(C)[C@@H](OC(=O)C(O)[C@@H](NC(=O)OC(C)(C)C)c4ccccc4)C[C@@](O)([C@@H](OC(=O)c4ccccc4)[C@@H]21)C3(C)C` (stereo partly drawn), in [1], the Potency result is “inactive”. In addition, the outcome in assay [2] is “inactive”.

`O=C(O)[C@H](CC(=O)N1C[C@@H]2CCCC[C@H]2C1)Cc1ccccc1`: in assay [1], the Potency result is “inactive”. In assay [2], the outcome is “inactive”.

With `C=C1C(=CC=C2CCC[C@]3(C)[C@@H]([C@H](C)CCCC(C)(C)O)CC[C@@H]23)C[C@@H](O)C[C@@H]1O`, the Potency result in [1] was “inactive”. Also, the outcome in assay [2] is “inactive”.

For the compound `COC(=O)[C@@H]1CC2=CC(=O)CC[C@]2(C)[C@@]23O[C@@H]2C[C@@]2(C)[C@H](CC[C@@]24CCC(=O)O4)[C@@H]13`, the Potency entry in assay [1] was “inactive”. Besides, the outcome in assay [2] is “inactive”.

Take `COc1ccc(C(C)=O)c(O)c1`: the Potency result in [1] is “inactive”. Besides, the outcome in assay [2] is “inactive”.

Regarding `FC(F)c1nc2ccccc2n1-c1nc(N2CCOCC2)nc(N2CCOCC2)n1`, the Potency entry in [1] and in assay [3] was “inactive” in each case. In assay [2], the outcome is “inactive”. Besides, the Potency in [4] was 1.69 µM (active); in assay [5], 57.8 nM (active) and 41.7 nM (active); in assay [6], 72.8 nM (active) and 105 nM (active).

With `CO[C@@H]1[C@@H](O)[C@H](O)[C@@H](n2c3c(Cl)cccc3c3c4c(c5c6cccc(Cl)c6[nH]c5c32)C(=O)NC4=O)O[C@@H]1CO`, the Potency result in [1] was “inactive”. The outcome in [2] is “inactive”.

On to `CN1CCc2c(c3ccccc3n2Cc2ccc(C(=O)NO)cc2)C1`, for which the Potency result in [1] and in [4] was “inactive” each time. The outcome in [2] is “inactive”. Besides, the Potency was 7.56 µM (active) in assay [3]; 16.3 µM (active) and 18.6 µM (active) in assay [5]; 11.5 µM (active) and 16.6 µM (active) in assay [6]. The activity was 0% in assay [7] and -7.28% in assay [9]. Also, in [8], the activity change, negative = inhibition is -3.04%.
